# Experimental data: paper PMC7862700, “An all-to-all approach to the identification of sequence-specific readers for epigenetic DNA modifications on cytosine”
# How the values were obtained:
# Assay in all cases: DAPPL (digital affinity profiling via proximity ligation, sequencing); 10 mM Tris-HCl pH 7.5, 50 mM NaCl, 1 mM DTT, 4% glycerol, room temperature, 30 min; GST-TFs on glutathione beads, 16-mer random dsDNA library, 0.1% formaldehyde crosslink after washing; high values mean tight binding
# Conditions in all cases: protein: recombinant; tags: N-terminal GST; dsDNA, one strand shown
# FLI1 = target: T1, FLI1 (Homo sapiens, UniProt Q01543 1-452)
# T1 sequence: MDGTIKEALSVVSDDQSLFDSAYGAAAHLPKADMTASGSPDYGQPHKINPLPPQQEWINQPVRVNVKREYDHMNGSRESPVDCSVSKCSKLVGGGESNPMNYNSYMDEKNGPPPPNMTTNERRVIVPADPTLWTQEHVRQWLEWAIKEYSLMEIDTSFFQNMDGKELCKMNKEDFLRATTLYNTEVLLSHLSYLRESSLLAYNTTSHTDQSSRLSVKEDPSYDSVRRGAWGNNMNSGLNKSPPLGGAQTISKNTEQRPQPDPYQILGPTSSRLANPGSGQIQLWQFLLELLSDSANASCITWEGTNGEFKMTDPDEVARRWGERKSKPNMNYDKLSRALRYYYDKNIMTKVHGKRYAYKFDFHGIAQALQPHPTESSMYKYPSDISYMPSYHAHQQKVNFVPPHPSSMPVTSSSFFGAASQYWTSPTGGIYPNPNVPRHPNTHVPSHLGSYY
# Method in brief: (§1)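 Binding signal is each hexamer's read frequency for a factor divided by its frequency in the tag-only sample. The factors were GST-fused human transcription factors from yeast, captured on glutathione beads, DNA-barcoded and pooled with that sample. Pools were incubated with 200 nmole of a random double-stranded 16-mer DNA library in Tris/NaCl/DTT/glycerol buffer at room temperature for 30 min, then washed, crosslinked with 0.1% formaldehyde, proximity-ligated with BsaI/T4 ligase (1 h, 37 °C), PCR-amplified and sequenced on an Illumina NextSeq500.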
# ELK1 = target: T2, ELK1 (Homo sapiens, UniProt P19419 1-428)
# T2 sequence: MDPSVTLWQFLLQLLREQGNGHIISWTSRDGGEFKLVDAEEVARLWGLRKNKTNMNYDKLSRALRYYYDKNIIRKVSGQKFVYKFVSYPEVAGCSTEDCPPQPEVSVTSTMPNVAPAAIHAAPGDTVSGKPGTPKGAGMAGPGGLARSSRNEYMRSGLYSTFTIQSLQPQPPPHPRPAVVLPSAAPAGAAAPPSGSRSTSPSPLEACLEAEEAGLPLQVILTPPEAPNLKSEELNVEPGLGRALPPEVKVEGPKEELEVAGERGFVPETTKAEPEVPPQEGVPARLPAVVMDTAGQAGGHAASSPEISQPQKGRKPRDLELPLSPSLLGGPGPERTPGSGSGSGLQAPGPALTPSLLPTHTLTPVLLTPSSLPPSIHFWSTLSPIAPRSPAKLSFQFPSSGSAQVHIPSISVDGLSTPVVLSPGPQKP
# Method in brief: as §1
# GABPA = target: T3, GABPA (Homo sapiens, UniProt Q06546 1-454)
# T3 sequence: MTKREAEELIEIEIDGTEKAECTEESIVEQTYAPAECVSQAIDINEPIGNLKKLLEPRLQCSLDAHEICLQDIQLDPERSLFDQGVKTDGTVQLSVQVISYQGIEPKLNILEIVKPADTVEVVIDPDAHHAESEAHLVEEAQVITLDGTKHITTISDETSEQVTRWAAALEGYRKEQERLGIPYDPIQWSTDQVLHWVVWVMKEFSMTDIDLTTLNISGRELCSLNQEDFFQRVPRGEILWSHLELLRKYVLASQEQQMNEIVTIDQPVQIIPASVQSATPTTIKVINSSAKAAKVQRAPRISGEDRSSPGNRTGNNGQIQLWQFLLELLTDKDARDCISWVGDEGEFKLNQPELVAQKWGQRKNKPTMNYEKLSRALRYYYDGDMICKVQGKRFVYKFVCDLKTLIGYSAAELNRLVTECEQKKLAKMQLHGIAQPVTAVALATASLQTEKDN
# Method in brief: as §1
# ERG = target: T4, ERG (Homo sapiens, UniProt P11308 1-479)
# T4 sequence: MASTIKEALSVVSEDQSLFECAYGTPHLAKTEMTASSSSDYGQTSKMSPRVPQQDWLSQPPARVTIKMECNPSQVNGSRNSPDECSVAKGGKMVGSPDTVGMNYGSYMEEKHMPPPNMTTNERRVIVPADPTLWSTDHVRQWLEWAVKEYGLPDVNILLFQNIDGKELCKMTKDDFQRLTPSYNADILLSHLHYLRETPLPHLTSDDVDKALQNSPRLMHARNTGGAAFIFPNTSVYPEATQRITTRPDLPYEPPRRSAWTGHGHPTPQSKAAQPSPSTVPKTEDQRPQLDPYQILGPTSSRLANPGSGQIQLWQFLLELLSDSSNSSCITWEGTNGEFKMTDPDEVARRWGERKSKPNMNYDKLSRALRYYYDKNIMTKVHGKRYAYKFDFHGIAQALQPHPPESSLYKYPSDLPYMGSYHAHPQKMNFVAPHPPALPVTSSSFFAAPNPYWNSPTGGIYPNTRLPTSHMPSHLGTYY
# Method in brief: as §1
# ELF1 = ELF1 (Homo sapiens, UniProt P32519 1-619)
# Chain of ELF1 (P32519 whole entry): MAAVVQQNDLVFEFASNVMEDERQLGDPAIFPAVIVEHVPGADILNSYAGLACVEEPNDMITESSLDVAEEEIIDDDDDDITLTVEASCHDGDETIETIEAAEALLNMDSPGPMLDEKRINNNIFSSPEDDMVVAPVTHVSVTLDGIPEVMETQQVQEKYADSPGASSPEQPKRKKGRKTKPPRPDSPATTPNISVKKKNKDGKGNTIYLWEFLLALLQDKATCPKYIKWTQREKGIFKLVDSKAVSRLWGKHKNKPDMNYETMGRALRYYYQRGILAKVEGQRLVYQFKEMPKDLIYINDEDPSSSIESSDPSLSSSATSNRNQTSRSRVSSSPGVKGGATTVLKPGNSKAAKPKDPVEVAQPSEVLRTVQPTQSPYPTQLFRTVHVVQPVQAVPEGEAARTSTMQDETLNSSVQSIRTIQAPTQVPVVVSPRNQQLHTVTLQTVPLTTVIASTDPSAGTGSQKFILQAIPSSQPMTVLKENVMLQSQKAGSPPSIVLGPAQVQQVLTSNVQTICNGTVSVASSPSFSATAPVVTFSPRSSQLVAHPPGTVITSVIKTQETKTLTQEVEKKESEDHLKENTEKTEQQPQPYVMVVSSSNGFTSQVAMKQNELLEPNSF
# Method in brief: as §1
# SPI1 = SPI1 (Homo sapiens, UniProt P17947 1-270)
# Method in brief: as §1
# SPIB = SPIB (Homo sapiens, UniProt Q01892 1-262)
# Chain of SPIB (Q01892 whole entry): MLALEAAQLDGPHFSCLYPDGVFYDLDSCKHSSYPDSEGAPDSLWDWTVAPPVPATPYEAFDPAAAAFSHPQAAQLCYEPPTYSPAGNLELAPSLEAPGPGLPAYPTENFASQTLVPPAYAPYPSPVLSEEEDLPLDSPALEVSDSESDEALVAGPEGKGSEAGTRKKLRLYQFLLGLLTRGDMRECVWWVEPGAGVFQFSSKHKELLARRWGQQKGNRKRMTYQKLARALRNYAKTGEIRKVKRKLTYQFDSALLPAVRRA
# Method in brief: as §1
# FEV = target: T5, FEV (Homo sapiens, UniProt Q99581 1-238)
# T5 sequence: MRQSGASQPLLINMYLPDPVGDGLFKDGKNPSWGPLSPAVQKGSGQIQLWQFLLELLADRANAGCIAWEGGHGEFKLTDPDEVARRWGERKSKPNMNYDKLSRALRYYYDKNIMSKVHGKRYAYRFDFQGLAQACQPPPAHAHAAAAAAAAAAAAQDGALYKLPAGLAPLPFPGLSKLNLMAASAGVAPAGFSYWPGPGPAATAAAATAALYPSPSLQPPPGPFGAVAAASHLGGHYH
# Method in brief: as §1
# ETV5 = ETV5 (Homo sapiens, UniProt P41161 1-510)
# Chain of ETV5 (P41161 whole entry): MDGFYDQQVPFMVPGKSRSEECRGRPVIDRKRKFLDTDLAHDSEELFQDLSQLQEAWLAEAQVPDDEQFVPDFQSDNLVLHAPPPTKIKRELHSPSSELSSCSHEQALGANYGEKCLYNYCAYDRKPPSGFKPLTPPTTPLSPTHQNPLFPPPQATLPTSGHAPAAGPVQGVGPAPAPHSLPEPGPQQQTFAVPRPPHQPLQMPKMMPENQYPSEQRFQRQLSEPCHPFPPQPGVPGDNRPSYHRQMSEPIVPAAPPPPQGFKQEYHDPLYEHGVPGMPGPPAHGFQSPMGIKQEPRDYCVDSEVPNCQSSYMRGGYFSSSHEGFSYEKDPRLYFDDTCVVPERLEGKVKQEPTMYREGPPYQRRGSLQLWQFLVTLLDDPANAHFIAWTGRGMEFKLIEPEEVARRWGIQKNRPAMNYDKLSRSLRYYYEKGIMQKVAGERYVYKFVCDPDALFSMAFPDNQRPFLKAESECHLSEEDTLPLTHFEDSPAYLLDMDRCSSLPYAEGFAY
# Method in brief: as §1
# ELF4 = ELF4 (Homo sapiens, UniProt Q99607 1-663)
# Chain of ELF4 (Q99607 whole entry): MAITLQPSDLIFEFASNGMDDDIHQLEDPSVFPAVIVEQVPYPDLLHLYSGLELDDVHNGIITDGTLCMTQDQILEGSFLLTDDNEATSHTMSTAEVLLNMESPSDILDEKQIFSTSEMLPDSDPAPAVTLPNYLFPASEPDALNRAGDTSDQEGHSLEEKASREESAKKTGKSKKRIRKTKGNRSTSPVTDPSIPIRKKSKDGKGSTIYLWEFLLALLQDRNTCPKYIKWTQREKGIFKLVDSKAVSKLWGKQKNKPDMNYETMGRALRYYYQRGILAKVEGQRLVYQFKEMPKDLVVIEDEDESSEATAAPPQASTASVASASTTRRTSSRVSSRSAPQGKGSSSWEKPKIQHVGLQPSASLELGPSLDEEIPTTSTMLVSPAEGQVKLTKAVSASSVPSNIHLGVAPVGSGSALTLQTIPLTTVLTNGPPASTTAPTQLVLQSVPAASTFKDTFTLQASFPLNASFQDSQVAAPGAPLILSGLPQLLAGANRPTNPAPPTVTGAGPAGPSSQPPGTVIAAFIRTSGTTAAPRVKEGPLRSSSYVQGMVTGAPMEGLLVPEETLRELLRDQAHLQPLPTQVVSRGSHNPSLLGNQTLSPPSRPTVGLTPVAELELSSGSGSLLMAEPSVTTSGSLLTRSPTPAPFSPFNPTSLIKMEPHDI
# Method in brief: as §1
# ETV2 = target: T6, ETV2 (Homo sapiens, UniProt O00321 1-342)
# T6 sequence: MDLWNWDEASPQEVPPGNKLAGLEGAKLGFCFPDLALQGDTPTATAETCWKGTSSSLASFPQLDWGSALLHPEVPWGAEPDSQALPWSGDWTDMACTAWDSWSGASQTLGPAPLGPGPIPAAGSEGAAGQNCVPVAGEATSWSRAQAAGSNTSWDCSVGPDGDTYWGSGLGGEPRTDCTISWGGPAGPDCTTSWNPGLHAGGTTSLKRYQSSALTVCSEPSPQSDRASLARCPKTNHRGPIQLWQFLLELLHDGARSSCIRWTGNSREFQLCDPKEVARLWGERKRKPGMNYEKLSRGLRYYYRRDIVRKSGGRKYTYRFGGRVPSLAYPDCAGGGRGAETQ
# Method in brief: as §1
# ETV1 = ETV1 (Homo sapiens, UniProt P50549 1-477)
# Chain of ETV1 (P50549 whole entry): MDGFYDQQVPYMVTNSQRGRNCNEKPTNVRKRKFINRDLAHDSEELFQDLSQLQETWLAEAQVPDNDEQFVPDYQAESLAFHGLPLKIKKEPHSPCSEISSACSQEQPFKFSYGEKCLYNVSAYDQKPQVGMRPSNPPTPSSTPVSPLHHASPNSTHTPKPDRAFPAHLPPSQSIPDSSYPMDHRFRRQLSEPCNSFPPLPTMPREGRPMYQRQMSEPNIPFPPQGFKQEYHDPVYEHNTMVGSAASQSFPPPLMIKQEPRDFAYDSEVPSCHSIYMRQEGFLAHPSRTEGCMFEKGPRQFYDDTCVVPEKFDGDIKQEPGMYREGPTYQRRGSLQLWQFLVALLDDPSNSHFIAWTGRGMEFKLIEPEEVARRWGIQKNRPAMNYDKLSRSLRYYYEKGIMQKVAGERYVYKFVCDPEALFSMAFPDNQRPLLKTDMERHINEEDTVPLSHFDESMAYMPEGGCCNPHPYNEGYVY
# Method in brief: as §1
# ETV3L = target: T7, ETV3L (Homo sapiens, UniProt Q6ZN32 1-361)
# T7 sequence: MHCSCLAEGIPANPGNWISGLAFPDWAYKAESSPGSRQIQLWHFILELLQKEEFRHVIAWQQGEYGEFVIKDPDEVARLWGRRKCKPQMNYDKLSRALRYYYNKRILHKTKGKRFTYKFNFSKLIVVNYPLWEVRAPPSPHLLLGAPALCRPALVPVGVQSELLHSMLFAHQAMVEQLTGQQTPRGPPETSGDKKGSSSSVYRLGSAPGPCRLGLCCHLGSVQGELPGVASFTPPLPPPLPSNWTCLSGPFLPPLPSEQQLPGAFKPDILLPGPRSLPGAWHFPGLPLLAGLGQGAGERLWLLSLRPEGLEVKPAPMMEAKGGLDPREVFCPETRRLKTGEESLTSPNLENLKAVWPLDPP
# Method in brief: as §1
# ETS2 = target: T8, ETS2 (Homo sapiens, UniProt P15036 1-469)
# T8 sequence: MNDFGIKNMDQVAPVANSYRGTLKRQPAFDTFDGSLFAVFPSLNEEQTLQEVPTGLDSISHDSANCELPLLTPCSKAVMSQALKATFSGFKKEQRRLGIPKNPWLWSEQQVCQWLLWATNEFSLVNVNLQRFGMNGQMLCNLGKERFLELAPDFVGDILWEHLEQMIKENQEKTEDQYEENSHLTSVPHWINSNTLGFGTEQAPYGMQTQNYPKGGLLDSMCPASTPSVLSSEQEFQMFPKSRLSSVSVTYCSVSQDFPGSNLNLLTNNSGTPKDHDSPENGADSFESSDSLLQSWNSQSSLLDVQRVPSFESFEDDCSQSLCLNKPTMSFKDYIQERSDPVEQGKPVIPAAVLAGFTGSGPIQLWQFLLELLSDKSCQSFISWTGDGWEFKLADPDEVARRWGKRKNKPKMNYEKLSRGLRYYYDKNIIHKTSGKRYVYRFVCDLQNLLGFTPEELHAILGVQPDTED
# Method in brief: as §1
# ETV3 = target: T9, ETV3 (Homo sapiens, UniProt P41162-2 1-143)
# T9 sequence: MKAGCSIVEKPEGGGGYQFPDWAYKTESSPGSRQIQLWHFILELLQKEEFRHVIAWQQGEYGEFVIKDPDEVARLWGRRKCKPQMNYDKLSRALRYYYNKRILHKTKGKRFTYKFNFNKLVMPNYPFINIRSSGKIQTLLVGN
# Method in brief: as §1
# ETV6 = ETV6 (Homo sapiens, UniProt P41212 1-452)
# Chain of ETV6 (P41212 whole entry): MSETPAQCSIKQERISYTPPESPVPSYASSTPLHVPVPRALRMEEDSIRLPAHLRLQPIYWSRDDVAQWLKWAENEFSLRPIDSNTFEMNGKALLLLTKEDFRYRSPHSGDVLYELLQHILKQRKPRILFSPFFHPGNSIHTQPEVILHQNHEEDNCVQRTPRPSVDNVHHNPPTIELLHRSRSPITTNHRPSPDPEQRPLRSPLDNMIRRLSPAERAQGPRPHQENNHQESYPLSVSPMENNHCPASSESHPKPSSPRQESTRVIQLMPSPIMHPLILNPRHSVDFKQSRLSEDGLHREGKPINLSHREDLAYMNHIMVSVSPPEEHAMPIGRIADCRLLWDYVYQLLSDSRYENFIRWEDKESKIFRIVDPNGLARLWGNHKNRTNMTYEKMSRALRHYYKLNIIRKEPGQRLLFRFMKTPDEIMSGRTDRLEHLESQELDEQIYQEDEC
# Method in brief: as §1
sequence,measurement,setting,value
CCCTGA,binding signal,FLI1,"1 fold enrichment (6-mer frequency, TF over GST control)"
same,binding signal,ELK1,"1.18 fold enrichment (6-mer frequency, TF over GST control)"
same,binding signal,GABPA,"1.05 fold enrichment (6-mer frequency, TF over GST control)"
same,binding signal,ERG,"1.04 fold enrichment (6-mer frequency, TF over GST control)"
same,binding signal,ELF1,"1.06 fold enrichment (6-mer frequency, TF over GST control)"
same,binding signal,SPI1,"1.03 fold enrichment (6-mer frequency, TF over GST control)"
same,binding signal,SPIB,"1.1 fold enrichment (6-mer frequency, TF over GST control)"
same,binding signal,FEV,"1.04 fold enrichment (6-mer frequency, TF over GST control)"
same,binding signal,ETV5,"1.07 fold enrichment (6-mer frequency, TF over GST control)"
same,binding signal,ELF4,"1.05 fold enrichment (6-mer frequency, TF over GST control)"
same,binding signal,ETV2,"1.17 fold enrichment (6-mer frequency, TF over GST control)"
same,binding signal,ETV1,"1.09 fold enrichment (6-mer frequency, TF over GST control)"
same,binding signal,ETV3L,"1.04 fold enrichment (6-mer frequency, TF over GST control)"
same,binding signal,ETS2,"1.02 fold enrichment (6-mer frequency, TF over GST control)"
same,binding signal,ETV3,"1.01 fold enrichment (6-mer frequency, TF over GST control)"
same,binding signal,ETV6,"1.05 fold enrichment (6-mer frequency, TF over GST control)"
